Data taken from PubChem BioAssay AID686978 (National Center for Advancing Translational Sciences (NCATS), 2013).
About 64,000 (15%) of roughly 420,000 compounds were called active. Another 27% or so got no clear call; they are omitted. Calls come from the whole dose curve; as a rule, active = well fitted inhibition curve with a large enough effect; inconclusive = small, poorly fitted or top-dose-only effect; inactive = flat fitted curve, though single readings scatter. The list is a sample of the results. Where a call stands in place of a potency, no number is given.

Experiment: qHTS for Inhibitors of human tyrosyl-DNA phosphodiesterase 1 (TDP1): qHTS in cells in absence of CPT; note: nearly all actives have a fitted effect of over 55% in size
Settings: DT40 Tdp1-/- hTDP1 cells, no CPT, ATP luminescence, 48 h; activity change, negative = growth inhibition: at 46.2 µM (top of the series)
In short: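 Chicken DT40 Tdp1-/- cells stably complemented with human TDP1 were seeded at 400 cells/well with DMSO in place of 20 nM camptothecin. After compound pinning, cells grew at least 48 hr at 37 °C; viability read by CellTiter-Glo luminescence.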
Potency is the fitted concentration of half-maximal effect.

Compound | Potency
COc1ccc(CNC(=O)c2ccc(NC(=O)N3CC4CCCN4c4ccccc43)cc2)cc1 (configuration not stated) | 20.6 µM (active)
Cc1ccc(Cn2c(SCC(=O)N/N=C/c3ccccc3OCC(=O)O)nc3ccccc32)cc1 | inactive
CCN(CC)C(=O)[C@H]1CC(CC(=O)NCc2ccco2)C(=O)N2CCc3c([nH]c4ccccc34)[C@]12C (some centres not stated) | inactive
Cc1ccccc1CNC(=O)CCCn1nc(C)c2sc3ccccc3c2c1=O | 20.6 µM (active)
Cc1nnc(SCc2cc(=O)[nH]c(N3CCN(Cc4ccccc4)CC3)n2)s1 | inactive
O=C(CSc1nc2cc3c(cc2c(=O)n1CCC1=CCCCC1)OCO3)NCc1ccco1 | inactive
CCOC(=O)Cc1csc(SCC(=O)Nc2ccc(C)cc2F)n1 | 14.6 µM (active)
O=C(CN(C(=O)CNC(=O)c1cccs1)c1cccc(F)c1)NC1CCCCC1 | inactive
COc1cc(/C=C2/SC(=S)N(Cc3ccccc3)C2=O)cc(OC)c1O | inactive
Cc1ccc(NC(=O)c2ccc(Cl)nc2)cc1S(=O)(=O)N1CCOCC1 | 8.2 µM (active)
Cc1cc(C(=O)NCCCc2ccccc2)no1 | inactive
CCC(C)N(c1ccc(/C=C/c2ccnc3ccccc23)cc1)C(C)CC (configuration not stated) | 4.47 µM (active)
CC1CN(C(=S)Nc2ccc(Br)cc2Cl)CC(C)O1 (configuration not stated) | inactive
Cc1ccc(-c2c(N)nc3ncccn23)cc1 | inactive
Cc1ccc(C)c(S(=O)(=O)N2CCN(C(=O)Nc3ccccc3)CC2)c1 | inactive
CC(=O)C[C@@H]1OC[C@H](CO)N1S(=O)(=O)c1ccc(C)cc1 | inactive
Cc1ccc(N/C=C/C(=O)c2ccccc2)cc1C | inactive
c1n[nH]c(NCc2ccc3c(c2)OCO3)n1 | inactive
Cc1ccc(S(=O)(=O)N2CCN(C(=O)COC(=O)c3c(C)noc3C)CC2)c(C)c1 | inactive
COc1ccc(NC(=O)CN(C)C(=O)c2ccc(COc3ccccc3)o2)cc1 | inactive
CC(C)CCNc1nc(N2CCCC2)c2c(c1C#N)CCN(C)C2 | 23.1 µM (active)
CNC(=S)NNC(=O)c1sccc1OCc1ccccc1 | inactive
CCc1nc2ccc(C(=O)Nc3cccc(OC)c3)cn2c1N(CCC(C)C)CCN(C)C | inactive
CC1(C)C2CCC13CS(=O)(=O)NC3C2 (configuration not stated) | inactive
CC(=O)c1ccc(S(=O)(=O)N2CCC3(CC2)OCCO3)cc1 | inactive
C=CCn1c(COc2cccc3cccnc23)nnc1SCC(=O)OC | inactive

Compound | Potency
CCOc1cccc2cc(-c3cn4c(n3)sc3cc(C)ccc34)c(=O)oc12 | inactive
Cc1ccc(C(=O)C(=S)N2CCOCC2)cc1 | inactive
COc1ccc(OCCCC(=O)OC(C)C(=O)Nc2ccccc2[N+](=O)[O-])cc1 (configuration not stated) | inactive
CCCc1nc(SCC(=O)Nc2ccccc2OC)c2c(=O)n(C)c(=O)n(C)c2n1 | 23.1 µM (active)
CCOC(=O)C1=C(C)NC(C)=C(C(=O)OCC)C1c1ccccn1 | inactive
O=C(NCC(=O)N(c1ccccc1)C(C(=O)NCC1CCCO1)c1ccccc1)c1cccs1 (configuration not stated) | inactive
C/C(=N\NC(N)=S)c1cccnc1 | inactive
C=CCn1c(SCc2ccc(C(=O)NCCO)cc2)nc2ccccc2c1=O | inactive
CCOc1ccc(S(=O)(=O)N2CCCCCC2)c2ccccc12 | inactive
COc1ccc(S(=O)(=O)N2CCOCC2)cc1NC(=O)CSc1ncnc2ccccc12 | inactive
COc1ccc(-c2[nH]ncc2CN(C)Cc2cccnc2)c(F)c1 | inactive
Cc1cc(OCc2cc(C(=O)NCc3cc(C(C)C)no3)no2)cc(C)c1Cl | inactive
COC(=O)[C@@H]1C[C@@]2(O)[C@H](O)[C@H](O)[C@H](O)C[C@H]2N1Cc1ccc(C)s1 | inactive
CCc1ccc(NC(=O)N2CCc3ccccc3C2)cc1 | inactive
CCOC(=O)/C=C/CN(C(=O)OC(C)(C)C)S(=O)(=O)N1CC=CC1 | inactive
CC(C)Nc1nc(NCCOc2ccccc2Cl)c2sccc2n1 | 20.6 µM (active)
COc1ccccc1NC(=O)C1CCCN1S(=O)(=O)c1ccc(Cl)cc1 (configuration not stated) | 16.4 µM (active)
COc1ccc(C(=O)NNC(=O)c2cnccn2)cc1[N+](=O)[O-] | inactive
CC(C)NC(=O)N1CC[C@@]2(CCCN(C(=O)c3ccco3)C2)C1 | inactive
Nc1nc(O)c(CC(=O)O)s1 | inactive
Cc1cc(NC(=O)/C=C/C(=O)N(c2ccccc2C)C(C(=O)NC2CCCC2)c2ccc(F)cc2)no1 (configuration not stated) | 23.1 µM (active)
O=C(Nc1ccc(OC(F)(F)F)cc1)c1cc2c(=O)n3ccccc3nc2s1 | inactive
O=C(OCCN1C(=O)c2ccccc2C1=O)Oc1ccccc1 | inactive
COc1ccc(OC)c(/C=N/NC(=O)CSc2nnc(C)n2-c2ccccc2)c1 | inactive
C[C@]12c3[nH]c4ccc(Cl)cc4c3CCN1C(=O)[C@@H](CC(=O)NCCCn1ccnc1)C[C@@H]2C(=O)N1CCOCC1 | inactive
COC(=O)[C@@H]1C[C@H]2CC[C@H](O)C[C@H]2N1Cc1ccc(N2CCN(C)CC2)cc1 | inactive
